Consider five compounds from PubChem BioAssay.

Each structure is given as a SMILES string. Results filed as inconclusive are left out. Active and inactive are the calls of the source.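 Rule for the calls, unless noted: active = normalized viability below 100% at a tested concentration; inactive = the rest.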

A short description of assay [1]: viability loss in pontine glioma line – cell-based, SU-DIPG-XVII, MIPE5.0, CellTiter-Glo, qHTS, dose response (AID 1347060; cut-off not given, nearly all actives have AC50 up to about 26 µM;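 for AC50: cells exposed to compound for 48 hours before viability readout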). The note with it: CellTiter-Glo ATP luminescence. A general note: In ATP-based viability assays light output follows the ATP content of the culture.
Assay [2] is described as follows: viability loss in pontine glioma line – cell-based, JHH-DIPG-1, MIPE4.0, CellTiter-Glo, qHTS, dose response (AID 1347062; cut-off not given, nearly all actives have AC50 up to about 27 µM;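 for AC50: cells exposed to compound for two days before readout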). The note with it: JHH-DIPG-1 viability, CellTiter-Glo ATP luminescence.
Assay [3] can be described thus: viability loss in pontine glioma line – cell-based, SU-DIPG-IV, MIPE4.0, CellTiter-Glo, qHTS, dose response (AID 1347063; cut-off not given, nearly all actives have AC50 up to about 30 µM;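 note: compound exposure lasted 48 hours before the viability readout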). The note with it: CellTiter-Glo ATP luminescence.
Assay [4] can be described thus: viability loss in pontine glioma line – cell-based, SU-DIPG-XIII, MIPE5.0, CellTiter-Glo, qHTS, dose response (AID 1347064; cut-off not given, nearly all actives have AC50 up to about 23 µM;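 for AC50: cells exposed to compound for 48 hours before the viability read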). The note with it: CellTiter-Glo ATP luminescence.
Assay [5] in a line: viability loss in pontine glioma line – cell-based, SU-DIPG-XXV, MIPE5.0, CellTiter-Glo, qHTS, dose response (AID 1347065; cut-off not given, nearly all actives have AC50 up to about 26 µM;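 note: cells exposed to compound for 48 hours before ATP readout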). The note with it: CellTiter-Glo ATP luminescence.
Assay [6] is described as follows: JHH-DIPG-1 glioma cell viability, MIPE5.0 library, CellTiter-Glo luminescence, qHTS (AID 1347067; cut-off not given, nearly all actives have AC50 up to about 26 µM;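 note: cells exposed to compound for 48 hours before readout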). The conditions noted are these: JHH-DIPG-1 glioma viability, CellTiter-Glo ATP luminescence.
Assay [7] is described as follows: growth inhibition of DIPG cells – cell-based, MIPE5.0 library, qHTS (AID 1347068; cut-off not given, nearly all actives have IC50 up to about 30 µM;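 for IC50: cells exposed to compound for 48 hours before viability readout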). The note with it: SU-DIPG-XXV viability. (In general: In qHTS, concentration-response curves come from the screen itself.)
The nature of assay [8]: drug combination growth inhibition, ovarian cancer – cell-based, oncology-focused library, rucaparib conditional, profiling panel (AID 1508598). The note with it: patient-derived ovarian cancer cells, CellTiter-Glo viability, 144 h, stronger effect = lower value.
Assay [9] can be described thus: viability loss with induced miR-34 in A549 – imaging, A549 dox-inducible miR-34, nuclei and caspase counts, primary screen (AID 1347080;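 active = compounds whose cell count with miR-34 switched on is under 0.7 times the count with it off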). The note with it: A549 miR-34 inducible, Hoechst nuclei count, 48 h.
Assay [10] in a line: MELAS cybrid and Rieske KO viability enhancers – cell-based, MELAS cybrids, Rieske KO mouse fibroblasts, CellTiter-Glo, primary screen (AID 1508586;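 active = mean z-score across replicates of 1.96 or higher in either the MELAS or the Rieske mutant cell line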;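 note: z relative to plate mean and SD of compound and empty wells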). The note with it: low glucose.
Setting [11] is: stronger effect = lower value, cell number ratio, induced over uninduced.
Where [12] appears, read: measured here: relative caspase fold change +Dox/-Dox.
[13] abbreviates: measured here: total cells with miR-34 induction, stronger effect = lower value.
Setting [14] is: measured here: total cells without miR-34 induction.
Setting [15] is: MELAS cybrid survival, CellTiter-Glo 48 h, stronger effect = higher value.
Setting [16] is: Rieske KO mouse fibroblast survival, CellTiter-Glo 72 h.

Usually AC50 stands for the concentration at which the activity in the assay is half-maximal. In general, IC50 refers to the concentration that inhibits the measured activity by half. One may read the viability as a read-out of living cells in per cent, often relative to untreated cells. In the case of `COc1cc(OC)c(/C=C/S(=O)(=O)Cc2ccc(OC)c(NCC(=O)O)c2)c(OC)c1`, the AC50 in assay [1] was 93.4 nM (active); in assay [2] it was 935 nM (active); in assay [3], 26.4 nM (active); in [4], 295 nM (active); in [5] it was 118 nM (active); in assay [6], 118 nM (active). The IC50 in assay [7] is 66.1 nM (active). Also, the viability in assay [8] (at 0.000305 µM, OCI-C5x cells, with rucaparib 10 µM, 100% = cells with rucaparib alone) is 110% (inactive); in assay [8] (at 0.000305 µM, OCI-C5x cells, without rucaparib) it was 120% (inactive); in [8] (at 0.000305 µM, OCI-P5x cells, with rucaparib 20 µM, 100% = cells with rucaparib alone), 106% (inactive); in assay [8] (at 0.000305 µM, OCI-P5x cells, without rucaparib) it was 75.1% (active); in assay [8] (at 0.00122 µM, OCI-C5x cells, with rucaparib 10 µM, 100% = cells with rucaparib alone) it was 114% (inactive); in assay [8] (at 0.00122 µM, OCI-C5x cells, without rucaparib), 111% (inactive). Moreover, the viability in [8] (at 0.00122 µM, OCI-P5x cells, with rucaparib 20 µM, 100% = cells with rucaparib alone) was 102% (inactive); in [8] (at 0.00122 µM, OCI-P5x cells, without rucaparib), 104% (inactive); in [8] (at 0.00488 µM, OCI-C5x cells, with rucaparib 10 µM, 100% = cells with rucaparib alone), 107% (inactive); in assay [8] (at 0.00488 µM, OCI-C5x cells, without rucaparib), 115% (inactive); in assay [8] (at 0.00488 µM, OCI-P5x cells, with rucaparib 20 µM, 100% = cells with rucaparib alone), 103% (inactive); in assay [8] (at 0.00488 µM, OCI-P5x cells, without rucaparib), 101% (inactive). The viability in assay [8] (at 0.0195 µM, OCI-C5x cells, with rucaparib 10 µM, 100% = cells with rucaparib alone) is 91.1% (active); in assay [8] (at 0.0195 µM, OCI-C5x cells, without rucaparib), 88% (active); in assay [8] (at 0.0195 µM, OCI-P5x cells, with rucaparib 20 µM, 100% = cells with rucaparib alone) it was 94.8% (active); in assay [8] (at 0.0195 µM, OCI-P5x cells, without rucaparib), 61.6% (active); in assay [8] (at 0.0781 µM, OCI-C5x cells, with rucaparib 10 µM, 100% = cells with rucaparib alone), 53.4% (active); in assay [8] (at 0.0781 µM, OCI-C5x cells, without rucaparib), 45% (active). Also, the viability was 73.5% (active) in assay [8] (at 0.0781 µM, OCI-P5x cells, with rucaparib 20 µM, 100% = cells with rucaparib alone); 23.1% (active) in assay [8] (at 0.0781 µM, OCI-P5x cells, without rucaparib); 50.7% (active) in assay [8] (at 0.313 µM, OCI-C5x cells, with rucaparib 10 µM, 100% = cells with rucaparib alone); 35.9% (active) in [8] (at 0.313 µM, OCI-C5x cells, without rucaparib); 56.6% (active) in assay [8] (at 0.313 µM, OCI-P5x cells, with rucaparib 20 µM, 100% = cells with rucaparib alone); 20.6% (active) in assay [8] (at 0.313 µM, OCI-P5x cells, without rucaparib). In addition, the viability is 37.8% (active) in assay [8] (at 1.25 µM, OCI-C5x cells, with rucaparib 10 µM, 100% = cells with rucaparib alone); 32.9% (active) in assay [8] (at 1.25 µM, OCI-C5x cells, without rucaparib); 54.9% (active) in assay [8] (at 1.25 µM, OCI-P5x cells, with rucaparib 20 µM, 100% = cells with rucaparib alone); 14.5% (active) in assay [8] (at 1.25 µM, OCI-P5x cells, without rucaparib); 36.1% (active) in [8] (at 5 µM, OCI-C5x cells, with rucaparib 10 µM, 100% = cells with rucaparib alone); 29% (active) in [8] (at 5 µM, OCI-C5x cells, without rucaparib). The viability is 52% (active) in [8] (at 5 µM, OCI-P5x cells, with rucaparib 20 µM, 100% = cells with rucaparib alone) and 12.1% (active) in assay [8] (at 5 µM, OCI-P5x cells, without rucaparib).

As to `CC(C)c1nn(-c2c(Cl)cccc2Cl)c2nc(Cc3ccc(OCCO)cc3)[nH]c(=O)c12`, the AC50 in [1] is 41.7 nM (active); in assay [2], 118 nM (active); in assay [3], 83.3 nM (active); in [4] it was 46.8 nM (active); in assay [5], 41.7 nM (active); in [6], 46.8 nM (active). Further, in [7], the IC50 was 83.3 nM (active).

In the case of `CC1(C)Cc2c(-c3ccccc3)c(-c3ccc(Cl)cc3)c(CC(=O)O)n2C1`, the values for the AC50 in assay [1] and in assay [3] were 26300 nM (active) and 18700 nM (active), respectively. Besides, the result in [2], in assay [4] and in [7] was inactive. The figures for the fold change in assay [9] (setting [11]) and in assay [9] (setting [12]) were 0.932 (inactive) and 1.58, respectively. In addition, the cell count came out at 5140 in assay [9] (setting [13]) and 5520 in assay [9] (setting [14]). Further, the z-score in assay [10] (setting [15]) is -0.384 (inactive); in [10] (setting [16]) it was 1.11.

Turning to `O=C(O)c1ccccc1C(=O)Nc1ccc(-c2ccccc2)cc1`, the result in assay [1], in [2], in assay [3], in [4], in [5] and in assay [6] was inactive. For the same compound, the call in [7] was inactive.

Consider `Nc1nc(N)c2nc(-c3cccc(O)c3)c(-c3cccc(O)c3)nc2n1`, for which the result in assay [1], in [4], in assay [5], in assay [6] and in assay [7] was inactive. Further, the AC50 in assay [2] was 14800 nM (active); in assay [3] it was 6620 nM (active). The fold change was 0.972 (inactive) in assay [9] (setting [11]) and 0.762 in assay [9] (setting [12]). Further, the cell count in [9] (setting [13]) is 7630; in assay [9] (setting [14]), 7850. The results for the z-score in assay [10] (setting [15]) and in assay [10] (setting [16]) were -0.482 (inactive) and 0.936, respectively.
